Experiment [1] in a line: NCI Yeast Anticancer Drug Screen. Data for the rad50 strain (AID 155).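 Note: 0% = growth of vehicle-only cultures of the same strain.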 To be noted: S. cerevisiae rad50 strain growth inhibition, active compounds read high. The gist of the method: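 Compounds were tested on a yeast strain with an engineered DNA damage repair alteration; the reported value is growth inhibition normalised to vehicle treatment.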
Experiment [2] is described as follows: NCI Yeast Anticancer Drug Screen. Data for the mec2-1 strain (AID 157). The note with it: S. cerevisiae mec2-1 strain, active compounds read high. The gist of the method: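 Readout is yeast growth inhibition, normalised to vehicle-treated controls, in the mec2-1 strain exposed to compound.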
Experiment [3] is described as follows: NCI Yeast Anticancer Drug Screen. Data for the sgs1 mgt1 strain (AID 161).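 Note: 0% = growth of cultures given vehicle only.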 The note with it: S. cerevisiae sgs1 mgt1 strain, active compounds read high. The gist of the method:
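This yeast growth screen uses a strain with defined DNA-repair lesions; compound-treated growth is compared with vehicle-treated growth.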

Experiment [4] can be described thus: NCI Yeast Anticancer Drug Screen. Data for the cln2 rad14 strain (AID 165).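 Note: 0% = growth equal to vehicle treated cultures.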 The note with it: S. cerevisiae cln2 rad14 strain, active compounds read high. The gist of the method:
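Relative to vehicle controls, growth inhibition of compound-treated cln2 rad14 yeast was recorded.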

Experiment [5] can be described thus: NCI Yeast Anticancer Drug Screen. Data for the bub3 strain (AID 167). The note with it: S. cerevisiae bub3 mutant strain, active compounds read high. The gist of the method: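 Growth of a checkpoint-deficient yeast mutant is measured after compound exposure. Values represent inhibition relative to vehicle.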
Experiment [6] can be described thus: NCI Yeast Anticancer Drug Screen. Data for the mlh1 rad18 strain (AID 175). The note with it: S. cerevisiae mlh1 rad18 strain growth inhibition, active compounds read high. The gist of the method: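 Test agents were incubated with a yeast strain of defined genotype (DNA damage repair defect). Inhibition of growth was derived by comparison with vehicle-exposed cultures.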

The mark [7] stands for this setting: at 5.0 µM (retest, dose inferred, filed as 0.5).
The mark [8] stands for this setting: at 50.0 µM (retest, dose inferred, filed as 5.0).

The values that follow come from PubChem BioAssay (NCI).

About 79,000 compounds went through this panel and 15% of them were active in at least one assay; those are over-represented in the sample as a whole. Unmarked numbers belong to inactive results. Calls of active or inactive are those of the source. Cut-off read from the data, not from the text of the source: active = growth inhibition above about 70%; inactive = the rest.

As to `CC(=O)CC1CCC(=O)/C=C/C(=O)OC(CC(C)=O)CCC(=O)/C=C/C(=O)O1` (configuration not stated), the growth inhibition in experiment [1] (setting [7]) is 20%; in experiment [1] (setting [8]), 38%; in experiment [1] (at 50.0 µM), 16.3%; in experiment [2] (setting [7]), 14%; in experiment [2] (setting [8]) it was 47%; in experiment [2] (at 50.0 µM), -13.5%. In addition, the growth inhibition in experiment [3] (setting [7]) is 11%; in experiment [3] (setting [8]), 42%; in experiment [3] (at 50.0 µM), -6.3%; in experiment [4] (setting [7]), 5%; in experiment [4] (setting [8]), 27%; in experiment [4] (at 50.0 µM), 23.1%. In addition, the growth inhibition in experiment [5] (setting [7]) is 9%; in experiment [5] (setting [8]), 82% (active); in experiment [5] (at 50.0 µM) it was -17.1%; in experiment [6] (setting [7]), 17%; in experiment [6] (setting [8]), 56%; in experiment [6] (at 50.0 µM), -81.7%.

For `CCC(C)(C)c1ccc(OC(=O)C(C)OC(C)=O)cc1` (configuration not stated), the growth inhibition in experiment [1] (setting [7]) was 12%; in experiment [1] (setting [8]), 33%; in experiment [1] (at 50.0 µM) it was 82% (active); in experiment [2] (setting [7]), -5%; in experiment [2] (setting [8]), 48%; in experiment [2] (at 50.0 µM) it was 84.9% (active). The growth inhibition in experiment [3] (setting [7]) was 0%; in experiment [3] (setting [8]), 68%; in experiment [3] (at 50.0 µM), 88% (active); in experiment [4] (setting [7]), 1%; in experiment [4] (setting [8]) it was 21%; in experiment [4] (at 50.0 µM), 49.9%. For the same compound, the growth inhibition was -5% in experiment [5] (setting [7]); 53% in experiment [5] (setting [8]); 87.2% (active) in experiment [5] (at 50.0 µM); -10% in experiment [6] (setting [7]); 46% in experiment [6] (setting [8]); 86.7% (active) in experiment [6] (at 50.0 µM).

Take `CC([NH-])C(=O)O.[Cu+2].[NH-]C(Cc1cnc[nH]1)C(=O)O` (configuration not stated): the growth inhibition in experiment [1] (setting [7]) was -8%; in experiment [1] (setting [8]), 7%; in experiment [1] (at 50.0 µM), 98.9% (active); in experiment [2] (setting [7]), -4%; in experiment [2] (setting [8]) it was 0%; in experiment [2] (at 50.0 µM), 99.3% (active). Further, the growth inhibition was -3% in experiment [3] (setting [7]); 1% in experiment [3] (setting [8]); 98.7% (active) in experiment [3] (at 50.0 µM); 4% in experiment [4] (setting [7]); 12% in experiment [4] (setting [8]); 96% (active) in experiment [4] (at 50.0 µM). Besides, the growth inhibition in experiment [5] (setting [7]) is -5%; in experiment [5] (setting [8]), -1%; in experiment [5] (at 50.0 µM), 99% (active); in experiment [6] (setting [7]) it was -7%; in experiment [6] (setting [8]), 2%; in experiment [6] (at 50.0 µM) it was 98.7% (active).

Consider `CC1=C(C(=O)Nc2ccccc2Cl)C(c2cccc([N+](=O)[O-])c2)C(C(=O)Nc2ccccc2Cl)=C(C)N1`, for which the growth inhibition is -12% in experiment [1] (setting [7]); 53% in experiment [1] (setting [8]); 11.8% in experiment [1] (at 50.0 µM); 27% in experiment [2] (setting [7]); 67% in experiment [2] (setting [8]); 30.2% in experiment [2] (at 50.0 µM). The growth inhibition in experiment [3] (setting [7]) was -10%; in experiment [3] (setting [8]) it was 51%; in experiment [3] (at 50.0 µM), 20.4%; in experiment [4] (setting [7]), 11%; in experiment [4] (setting [8]), 61%; in experiment [4] (at 50.0 µM), 1.9%. Further, the growth inhibition in experiment [5] (setting [7]) is 21%; in experiment [5] (setting [8]), 80% (active); in experiment [5] (at 50.0 µM), 27.9%; in experiment [6] (setting [7]) it was 13%; in experiment [6] (setting [8]) it was 63%; in experiment [6] (at 50.0 µM), 13.3%.

Regarding `CN1C(=O)c2ccccc2C1(c1ccccc1)c1ccccc1`, the growth inhibition in experiment [1] (setting [7]) is 0%; in experiment [1] (setting [8]), 90% (active); in experiment [1] (at 50.0 µM), 30.1%; in experiment [2] (setting [7]) it was 2%; in experiment [2] (setting [8]), 96% (active); in experiment [2] (at 50.0 µM), 14.8%. For the same compound, the growth inhibition in experiment [3] (setting [7]) is 4%; in experiment [3] (setting [8]) it was 98% (active); in experiment [3] (at 50.0 µM) it was 20.9%; in experiment [4] (setting [7]) it was 13%; in experiment [4] (setting [8]), 37%; in experiment [4] (at 50.0 µM), 43.1%. For the same compound, the growth inhibition in experiment [5] (setting [7]) was 5%; in experiment [5] (setting [8]), 62%; in experiment [5] (at 50.0 µM) it was 45.1%; in experiment [6] (setting [7]) it was 15%; in experiment [6] (setting [8]), 95% (active); in experiment [6] (at 50.0 µM), 56.9%.

Take `c1ccc(-n2ncc3ccc4cccn4c32)cc1`: the growth inhibition in experiment [1] (setting [7]) was -4%; in experiment [1] (setting [8]), -2%; in experiment [1] (at 50.0 µM), 63.9%; in experiment [2] (setting [7]), 3%; in experiment [2] (setting [8]) it was 9%; in experiment [2] (at 50.0 µM), 38.1%. For the same compound, the growth inhibition in experiment [3] (setting [7]) was -15%; in experiment [3] (setting [8]) it was 40%; in experiment [3] (at 50.0 µM) it was 55%; in experiment [4] (setting [7]) it was -13%; in experiment [4] (setting [8]), 25%; in experiment [4] (at 50.0 µM), 13.1%. In addition, the growth inhibition was 17% in experiment [5] (setting [7]); 16% in experiment [5] (setting [8]); 91.3% (active) in experiment [5] (at 50.0 µM); 12% in experiment [6] (setting [7]); 40% in experiment [6] (setting [8]); 47.7% in experiment [6] (at 50.0 µM).

In the case of `O=[N+]([O-])c1ccc(SCc2ccccc2)c2nonc12`, the growth inhibition was 13% in experiment [1] (setting [7]); 63% in experiment [1] (setting [8]); 86.8% (active) in experiment [1] (at 50.0 µM); 12% in experiment [2] (setting [7]); 99% (active) in experiment [2] (setting [8]); 89.5% (active) in experiment [2] (at 50.0 µM). The growth inhibition is 14% in experiment [3] (setting [7]); 87% (active) in experiment [3] (setting [8]); 88% (active) in experiment [3] (at 50.0 µM); 13% in experiment [4] (setting [7]); 77% (active) in experiment [4] (setting [8]); 88.9% (active) in experiment [4] (at 50.0 µM). For the same compound, the growth inhibition in experiment [5] (setting [7]) was 11%; in experiment [5] (setting [8]), 97% (active); in experiment [5] (at 50.0 µM), 88.7% (active); in experiment [6] (setting [7]), 22%; in experiment [6] (setting [8]) it was 81% (active); in experiment [6] (at 50.0 µM), 86% (active).

For the compound `Cc1ccc(C(=O)/C=C/c2ccco2)c(C)c1`, the growth inhibition in experiment [1] (setting [7]) is -9%; in experiment [1] (setting [8]), -12%; in experiment [1] (at 50.0 µM), 11.3%; in experiment [2] (setting [7]) it was -42%; in experiment [2] (setting [8]), 1%; in experiment [2] (at 50.0 µM), 25.9%. In addition, the growth inhibition is -14% in experiment [3] (setting [7]); 15% in experiment [3] (setting [8]); 63.8% in experiment [3] (at 50.0 µM); -14% in experiment [4] (setting [7]); 5% in experiment [4] (setting [8]); 25.8% in experiment [4] (at 50.0 µM). The growth inhibition is 2% in experiment [5] (setting [7]); 4% in experiment [5] (setting [8]); 54.5% in experiment [5] (at 50.0 µM); -20% in experiment [6] (setting [7]); 61% in experiment [6] (setting [8]); 17.6% in experiment [6] (at 50.0 µM).

`COC1=Nc2ccccc2S(=O)(=O)C=C1`: the growth inhibition was 4% in experiment [1] (setting [7]); 87% (active) in experiment [1] (setting [8]); 98.2% (active) in experiment [1] (at 50.0 µM); 3% in experiment [2] (setting [7]); 79% (active) in experiment [2] (setting [8]); 98.5% (active) in experiment [2] (at 50.0 µM). The growth inhibition in experiment [3] (setting [7]) is 2%; in experiment [3] (setting [8]), 89% (active); in experiment [3] (at 50.0 µM) it was 99.2% (active); in experiment [4] (setting [7]), 6%; in experiment [4] (setting [8]), 79% (active); in experiment [4] (at 50.0 µM), 95.8% (active). Besides, the growth inhibition was 11% in experiment [5] (setting [7]); 98% (active) in experiment [5] (setting [8]); 98.7% (active) in experiment [5] (at 50.0 µM); 12% in experiment [6] (setting [7]); 94% (active) in experiment [6] (setting [8]); 98.3% (active) in experiment [6] (at 50.0 µM).
